We go through 17 compounds from PubChem BioAssay (NCI).

Compounds without any hit were thinned out: in the full panel of roughly 79,000, 15% have a hit. Active and inactive are the calls of the source. Rule as the data show it: active = growth inhibition above about 70%; inactive = the rest.

A short description of the experiment: NCI Yeast Anticancer Drug Screen. Data for the mec2-1 strain (AID 157). As to conditions: S. cerevisiae mec2-1 strain, at 50.0 µM, active compounds read high. A digest of the protocol:
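mec2-1 yeast strain, carrying an alteration in DNA damage repair or cell cycle control, was exposed to compounds; growth inhibition was measured relative to vehicle-treated controls.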
With `CCC(c1ccc(N(CC)CC)cc1[N+](=O)[O-])c1ccc(N(CC)CC)cc1[N+](=O)[O-]`, the growth inhibition was 26.4% (inactive). On to `O=C1CC2(CCc3ccccc32)C(=O)N1CN1CCN(CCO)CC1` (configuration not stated), for which the growth inhibition is -5.8% (inactive). For `CC(C)CC(C)C`, the growth inhibition was -2.6% (inactive).

As to `Nc1nc(Cl)cc(Nc2ccc3c(c2)CCC3)n1`, the growth inhibition is 6.8% (inactive). For `CC1N=C(SCC(=O)c2ccc(Cl)cc2)N2C(C)N=C(SCC(=O)c3ccc(Cl)cc3)N12` (configuration not stated), the growth inhibition is -17.1% (inactive). For `COc1ccc(/C=N\O[Si](C)(C)C(C)(C)C)cc1O[Si](C)(C)C(C)(C)C`, the growth inhibition is 17.2% (inactive). As for `CCOC(=O)/C(=C\c1c(C)[nH]c2ccccc12)P(=O)(OCC)OCC`, the figure is -15.7% (inactive); as for `COC1(C2COc3cc(OCc4ccccc4)ccc3C2=O)C=C2OCOC2=CC1=O` (configuration not stated), -18% (inactive).

As to `CCNC1(C(=O)O)CCCCC1`, the growth inhibition is -2.15% (inactive).

For `COC(=O)C(C)CC(C)C(=O)OC` (configuration not stated), the growth inhibition was -15.8% (inactive). As for `CN(C)C=Nc1c(Br)cc(Br)c2nonc12`, the figure is -31.1% (inactive); as for `c1ccc(C2=C(c3ccccc3)c3ccccc3C2)cc1`, -7.3% (inactive); as for `C/C(=C\c1ccccc1)C(=O)c1c(C)cc(C)cc1C`, -2.9% (inactive). For `COc1ccc(Cl)cc1NC(=O)Oc1ccccc1C(N)=O`, the growth inhibition is 43.5% (inactive). For the compound `C=CCN=C1NC(=O)C(CC(=O)Nc2cccc(Cl)c2)S1` (configuration not stated), the growth inhibition is -25% (inactive). Consider `Cc1ccc2cccc(CCOC(=O)c3ccc([N+](=O)[O-])cc3)c2c1`, for which the growth inhibition is -19.1% (inactive).

As for `CCC(=O)Nc1cccc2ccccc12`, the growth inhibition is -12.7% (inactive).
